This is an account of results in PubChem BioAssay AID504850 (National Center for Advancing Translational Sciences (NCATS), 2011).

The structures appear in SMILES notation. The campaign covered roughly 2,300 compounds. About 1,200 (52%) were called active. Inconclusive results (about 34%) are left out. Calls follow the shape of the dose curve; as a rule, active = well fitted inhibition curve with a large enough effect; inconclusive = small, poorly fitted or top-dose-only effect, or effect the other way; inactive = no such curve, though single readings can be large or run the other way. So high a share suggests a set chosen from earlier hits. The list shows a part of the results.
Potency is read from the fitted curve at half-maximal effect.

The experiment is described as follows: Confirmation screen for delayed death inhibitors of the malarial parasite plastid, 48 hour incubation. Also: nearly all actives have a fitted effect of over 65% in size. Particulars: P. falciparum-infected erythrocytes, luciferase growth; series mostly up to 28.7 µM. An excerpt: The goal of this screen is to discover new antimalarial compounds that act by inhibiting the development of the apicoplast in the malarial parasite Plasmodium falciparum. The biochemical processes that make this organelle essential for erythrocytic stage parasites are not well understood. However, antibiotics, such as azithromycin and tetracycline, which target the apicoplast translational machinery, have a potent antimalarial effect. […] We have developed a cell-based assay that measures parasite growth based on the expression of an integrated copy of a firefly luciferase reporter. To detect small molecules that cause this "delayed death phenotype, erythrocytes infected with the luciferase-expressing parasites were incubated with compounds for either one or two generations, corresponding to 48 and 96 hours, respectively. Compounds that inhibit parasite growth in the second generation, but not the first, should be enriched in antimalarials that target the apicoplast. Growth inhibition is detected by a decrease in luciferase activity. MLPCN Grant: R21 NS059500 Assay Provider: David Fidock and Eric Ekland, Columbia University Keywords: NIH Roadmap, MLPCN, MLI, MLSMR, qHTS, NCGC, qHTS, malaria, luciferase, viability
Four microliters of culture medium (RPMI 1640 with 0.5% w/v Albumax (GIBCO), 24 mM sodium bicarbonate and 10 ug/mL gentamycin) were dispensed by a Multi-drop Combi into white solid 1536-well plates (Grenier) and 23 nL compound was added by a pin tool. Four microliters of infected erythrocytes (2% hematocrit, 0.1% parasitemia final concentration) in culture medium were dispensed and the plates incubated for 48 hours at 37 C in 5% CO2. Two microliters of luciferase detection reagent was added and luminescence was detected by a ViewLux (PerkinElmer) reader.
On to `O=C1c2ccccc2C(=Nc2ccccc2)C1c1cccc(Br)c1` (configuration not stated), for which the Potency was 3.98 µM (active).

For the compound `COCCNC(=O)CCCCCN1C(=O)CCC1=O`, the Potency result is “inactive”. With `O=C(NCc1ccccc1)C(c1cccnc1)N(C(=O)c1ccccn1)c1ccccc1F` (configuration not stated), the Potency result was “inactive”. Next, `Cc1ccccc1C1c2[nH]c3ccccc3c2CCN1Cc1cccn1-c1ncccn1` (configuration not stated): 12.6 µM (active); `COc1cc(/C=C/C(=O)c2ccc(NS(=O)(=O)c3ccc(C)cc3)cc2)ccc1OC(F)F`: 12.6 µM (active). Regarding `CCc1noc(C)c1C(=O)N1CCC(CCC(=O)Nc2cccc(C)c2)CC1`, the Potency is 11.2 µM (active). Take `Cn1cnc([N+](=O)[O-])c1Sc1ccc(Br)cc1`: the Potency entry was “inactive”. With `O=c1cc(CSc2nc(NCc3ccccc3)c3ccccc3n2)nc2ccc(Cl)cn12`, the Potency is 5.01 µM (active). On to `COc1ccc(CCN2CCCn3c2nc2c3c(=O)n(Cc3ccccc3F)c(=O)n2C)cc1OC`, for which the Potency is 5.01 µM (active). `NC(=O)c1ccc(NC(=O)C#Cc2ccccc2)cc1`: the Potency is 5.01 µM (active). Take `CCOC(=O)C(CC)(CC)C(=O)/C=C/c1ccc(Br)cc1`: the Potency is 10 µM (active). As to `O=C(NCc1cccnc1)c1nc(-c2ccccc2)n(-c2ccccc2)n1`, the Potency result was “inactive”. As for `Cn1nnnc1Sc1ncnc2scc(-c3cccs3)c12`, the Potency was 12.6 µM (active). For `COc1ccc(OC)c(NC(=O)c2nc(S(=O)(=O)Cc3ccccc3)ncc2Cl)c1`, the Potency result was “inactive”. As for `CC(=O)c1ccccc1OCC(O)CN1CCN(C(c2ccccc2)c2ccccc2)CC1` (configuration not stated), the Potency is 2.24 µM (active). For the compound `CCC1S/C(=N/N=C/c2ccco2)N(Cc2ccccc2)C1=O` (configuration not stated), the Potency is 14.1 µM (active). Next, `O=C(CNC(=O)c1cccc(F)c1)N/N=C/c1ccc([N+](=O)[O-])s1`: 11.2 µM (active). Take `CCOC(=O)C(Cc1ccccc1)C(=O)Nc1cccc2ccccc12` (configuration not stated): the Potency is 3.98 µM (active). Regarding `CCC1=C/C(=C/c2sc3ccccc3[n+]2CC)CC(C)(C)C1`, the Potency was 5.62 µM (active). Turning to `Cc1cc(C)n(Cc2ccc(C(=O)N/N=C/c3ccc(-c4ccc([N+](=O)[O-])cc4)o3)o2)n1`, the Potency is 8.91 µM (active). On to `COc1ccc(CN2CCC(Oc3ccc(C(=O)NCc4ccccn4)cc3)CC2)c(F)c1`, for which the Potency was 12.6 µM (active). Next, `CC1CCN(c2ccc3nnc(CCC(=O)N4CCN(c5ccccc5F)CC4)n3n2)CC1`: 10 µM (active); `Cn1c2ccccc2c(=O)c2ccc(C#Cc3ccc(N)cc3)cc21`: 12.6 µM (active). Next, `Cc1c(OC(C)C(=O)NCc2cccnc2)ccc2c3c(c(=O)oc12)CCCC3` (configuration not stated): 1.58 µM (active). In the case of `Cc1ccc(NC(=O)c2cc(C(C)(C)C)nn2Cc2ccccc2)cc1`, the Potency was 11.2 µM (active). As for `O=c1[nH]c(C2CCN(S(=O)(=O)c3cccc([N+](=O)[O-])c3)CC2)nc2c1nnn2Cc1ccccc1`, the Potency was 10 µM (active).

For the compound `O=C(CSc1ccc(-c2cccnc2)nn1)Nc1ccccc1C(F)(F)F`, the Potency entry is “inactive”. Next, `CCOC(=O)c1sc(NC(=O)CSc2ncccn2)nc1C`: “inactive”; `CC(=O)c1c(C)[nH]c(C(=O)COC(=O)COc2ccccc2F)c1C`: “inactive”; `O=C(C[n+]1cccc(CNC(=O)c2ccc(OC(F)F)cc2)c1)Nc1ccc(SC(F)F)cc1`: 5.62 µM (active). With `COc1ccc(S(=O)(=O)N2CCc3ccccc32)cc1C(=O)Nc1cccnc1`, the Potency was 12.6 µM (active). Consider `Cc1ccc(N(Cc2ccco2)C(=O)c2ccc(N3CCCCC3)c([N+](=O)[O-])c2)cc1`, for which the Potency is 11.2 µM (active).

Consider `CC1CCCN(Cc2c(O)ccc3c(=O)c(-c4nc5ccccc5s4)c(N)oc23)C1` (configuration not stated), for which the Potency is 0.316 µM (active). `COc1ccc(Cc2nc3ccc(C(=O)NCCc4ccccn4)cc3o2)cc1OC`: the Potency was 14.1 µM (active). For `Cc1ccccc1NC(=O)Cc1nnc(SCC(=O)NC2CCCCC2)n1C`, the Potency result is “inactive”.

With `COc1ccc(S(=O)(=O)N2CCCCCC2)cc1C(=O)N(C)CC(=O)Nc1cc(C)ccc1C`, the Potency is 7.94 µM (active). For the compound `Fc1ccc(CNc2ccc(N3CCN(Cc4ccccc4)CC3)cc2)cc1`, the Potency was 12.6 µM (active). On to `COc1ccc(NC(=O)Cc2coc3cc(C)c(C(C)C)cc23)cc1S(=O)(=O)N1CCOCC1`, for which the Potency was 12.6 µM (active).

With `O=C(Nc1ccccc1)c1cccc(S(=O)(=O)NCc2ccco2)c1`, the Potency result was “inactive”. For `CCOc1ccc(S(=O)(=O)N2CCOCC2)cc1NC(=O)CN1C(=O)NC(CC)(c2ccccc2)C1=O` (configuration not stated), the Potency was 12.6 µM (active).

For the compound `CCCC(=O)Nc1nnc(CC(=O)N2CCCC2)s1`, the Potency result is “inactive”. Take `CC(C)N(C(=O)CSc1nnc(-c2ccc3c(c2)OCO3)n1C)C(C)C`: the Potency is 11.2 µM (active). Take `CCOc1cc(/C=C2\CN(CC)C/C(=C\c3ccc(O)c(OCC)c3)C2=O)ccc1O`: the Potency was 3.98 µM (active).

Consider `Cc1cccc(NC(=O)CSc2nc3ccccc3nc2N2CCCC2)c1`, for which the Potency was 14.1 µM (active). Next, `CC(C)NC(=O)c1onc(CSc2cccc3ccccc23)c1C(=O)O`: “inactive”; `CC#CC#Cc1cccc(=O)o1`: 8.91 µM (active). Regarding `Cc1ccc(C)c(-c2cc(C(=O)Nc3nccs3)c3ccccc3n2)c1`, the Potency is 4.47 µM (active). For the compound `O=S(=O)(c1cccs1)N1CCC(CO)(Cc2cccc(F)c2)CC1`, the Potency entry is “inactive”. As to `O=C(c1cccs1)N1N=C(c2ccccc2)CC1c1ccccc1O` (configuration not stated), the Potency was 3.55 µM (active).

Regarding `COc1ccccc1-n1nnnc1S(=O)(=O)Cc1ccc(Cl)cc1`, the Potency was 12.6 µM (active).

In the case of `C=CCNC(=O)c1onc(CSc2ccc(C)c(C)c2)c1C(=O)O`, the Potency entry was “inactive”. `O=C(CSc1nnc(-c2ccco2)o1)N1c2ccccc2CCc2ccccc21`: the Potency is 10 µM (active).

As to `OC(c1ccccc1)(c1ccccc1)C1CCN(C(=S)NCCc2ccccc2)CC1`, the Potency was 11.2 µM (active).

Turning to `COc1ccc2cc3[n+](cc2c1OC)CCc1cc2c(cc1-3)OCO2`, the Potency was 1.12 µM (active). On to `NNc1nc(-c2ccccc2Cl)c2cc(Br)ccc2n1`, for which the Potency was 11.2 µM (active). `CCOCCCn1c(C)nc2c(c1=O)c1nc3ccccc3nc1n2CCC1=CCCCC1`: the Potency was 7.08 µM (active).

Consider `CSc1ccc(CNc2cccc3ccccc23)cc1`, for which the Potency entry is “inactive”. Regarding `COc1cccc(N2CC(C(=O)Nc3nnc(SCCC4OCCO4)s3)CC2=O)c1` (configuration not stated), the Potency was 12.6 µM (active). For the compound `CC1=NNC(=O)/C1=C\c1cn(-c2ccccc2)nc1-c1cccs1`, the Potency is 8.91 µM (active).

As to `C#CCn1c(S(=O)(=O)Cc2ccc(C)cc2)nc(-c2ccccc2)c1-c1ccccc1`, the Potency is 12.6 µM (active). Consider `O=C(Nc1ccccc1)N1CCC(O)(c2cccc(C(F)(F)F)c2)CC1`, for which the Potency is 11.2 µM (active). Take `Cc1cccc(NC(=O)CSc2nc3ccccc3nc2N2CCCCC2)c1`: the Potency was 11.2 µM (active). Take `COc1ccc(C(=O)NCCc2c[nH]c3ccccc23)cc1[N+](=O)[O-]`: the Potency entry was “inactive”. Turning to `C=CCn1cccc(/C=C/C(=O)c2ccc(C(C)(C)C)cc2)c1=S`, the Potency was 1.26 µM (active). With `Cc1[nH]c(C)c(S(=O)(=O)N2CCN(c3cccc(C(F)(F)F)c3)CC2)c1C(=O)N1CCCCC1`, the Potency entry was “inactive”.

On to `CCc1nc(SCC(=O)N2c3ccccc3CC2C)c2c(C)c(C)sc2n1` (configuration not stated), for which the Potency was 11.2 µM (active). Next, `CN(C)c1ccc(CN(C(=O)c2ccccc2Br)C2CCS(=O)(=O)C2)cc1` (configuration not stated): 14.1 µM (active); `O=C(CCN1C(=O)c2ccccc2C1=O)C1=NN[C@@H]2C(=O)N(c3ccc(F)cc3)C(=O)[C@H]12`: “inactive”; `O=C(NCCN1CCN(c2ccc([N+](=O)[O-])cc2)CC1)NCc1ccccc1`: 12.6 µM (active).

Regarding `COc1ccc(-c2cc(C(=O)Nc3cc(C)n(Cc4ccc(Cl)cc4)n3)no2)cc1OC`, the Potency was 0.355 µM (active).

Turning to `COc1ccc(C(=O)NC2CC2)cc1OC1CCN(C/C=C/c2ccccc2)CC1`, the Potency is 8.91 µM (active). Turning to `CC(C)(C)c1ccc(C(O)CCCN2CCC(C(O)(c3ccccc3)c3ccccc3)CC2)cc1` (configuration not stated), the Potency is 12.6 µM (active). Next, `O=C(/C=C/c1ccccc1O)c1ccco1`: “inactive”; `NC1=NC[C@@H](Cc2ccc(O)cc2)N1CCc1cccc(F)c1`: 10 µM (active); `C/C=C(\C)C(=O)NCCN1C2=NC[C@H](Cc3ccccc3)N2C[C@H]1Cc1ccc(O)cc1`: 11.2 µM (active). Next, `Cc1csc(NC(=O)Cc2coc3cc(C)c(C(C)C)cc23)n1`: 14.1 µM (active); `COc1ccc(Cn2c(-c3ccccc3)nc3c(c(=O)c4ccccc4n3C)c2=O)cc1`: 11.2 µM (active); `CCOC(=O)c1cnc2c(C)c(Cl)ccc2c1NCCCN1CCOCC1`: 14.1 µM (active). `O=C(O)c1cc(-c2ccc3ccccc3c2)nc2ccc(F)cc12`: the Potency entry was “inactive”. Next, `CC(C)C[C@H](NC(=O)c1[nH]cnc1C(=O)N[C@@H](C)C(=O)OC(C)(C)C)C(=O)OC(C)(C)C`: 7.08 µM (active).

Consider `Cc1ccc(Cl)cc1Nc1nc(-c2sc(NC(=O)C(C)(C)C)nc2C)cs1`, for which the Potency is 5.01 µM (active).

As to `COc1ccc(/C=N/NC(=O)c2cc(-c3ccccc3OC(C)C)nc3ccccc23)cc1CN1CCOCC1`, the Potency entry was “inactive”. In the case of `COc1ccc([N+](=O)[O-])c(S(=O)(=O)c2ccc(Cl)cc2)n1`, the Potency entry was “inactive”. Next, `C=CCSC(=C(C#N)C#N)c1cc2c([nH]1)CCCC2`: 7.08 µM (active); `CC(C)CCSc1nc(N)c(C#N)cc1C#N`: 6.31 µM (active).

As to `Cc1ccc(C2C3=C(CC(C)(C)CC3=O)N=C3c4ccccc4C(=O)C32)cc1` (configuration not stated), the Potency is 8.91 µM (active). Turning to `CCOCCCNC(=O)/C(C#N)=C/c1ccc(-c2ccc(S(=O)(=O)N3CCOCC3)cc2)o1`, the Potency is 14.1 µM (active). On to `CN1CCN(C(=O)c2cc(COc3c(F)cccc3F)on2)CC1c1ccccc1` (configuration not stated), for which the Potency result is “inactive”. Regarding `CC1CCCCN1C(=O)COC(=O)c1cccc(NS(=O)(=O)c2ccccc2)c1` (configuration not stated), the Potency entry is “inactive”.

For `Cc1cccc(NC(=O)COC(=O)c2cccc3c2C(=O)c2ccccc2C3=O)c1C`, the Potency was 15.8 µM (active).

For `O=S(=O)(c1ccc(F)cc1)N1CCN(c2nc(-c3ccc(F)cc3)cs2)CC1`, the Potency is 14.1 µM (active). As for `COc1cc(C2Oc3ccccc3C=C2[N+](=O)[O-])cc(OC)c1OC` (configuration not stated), the Potency is 14.1 µM (active).
